From the supplement of paper PMC9262897, “Low-cost anti-mycobacterial drug discovery using engineered E. coli” (Nature Communications, 2022)
Counter-ions that a name gives are not always drawn. ± gives the standard deviation of the averaged measurements.

Assays:
Assay in all cases: growth (OD600 after 10 h); higher = more growth (less inhibition)
[1] = test system: E. coli TESEC Alr+ wild-type control; settings: compound 0.1 mM; raw OD600 reference: median of DMSO wells 0.241, cell-free background 0.041
Experimental: (§1)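 TESEC Mtb Alr E. coli, or the Alr+ wild-type control, in 384-well plates with Prestwick library compounds at 0.1 mM and 1% DMSO, across arabinose induction levels of 1E3 to 1E7 nM. Growth is read as OD600 after 10 h at 37 °C in triplicate biological replicates.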

[2] = test system: E. coli TESEC Mtb Alr; settings: compound 0.1 mM
Experimental: as §1

[3] = test system: E. coli TESEC Mtb Asd; settings: compound 0.1 mM
Experimental: (§2)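 TESEC E. coli strains in which the native enzyme is deleted and replaced by arabinose-inducible Mtb Asd, DapB, CysH or TrpD, each grown in its selective medium. Strains were screened against the Prestwick library at 0.1 mM and 1% DMSO in 384-well format at low and high arabinose induction. Growth is read as OD600 after 10 h in triplicate.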

[4] = test system: E. coli TESEC Mtb Alr; settings: compound 0.1 mM; remark: listed apart in the source
Experimental: (§3)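 TESEC Mtb Alr E. coli (ΔaraC ΔtolC ΔentC Δalr ΔdadX, arabinose-inducible Mtb Alr) or the Alr+ wild-type control strain, grown in defined M9-fructose medium without D-alanine in 96-well plates with Prestwick library compounds at 0.1 mM and 1% DMSO. Low Alr induction is 0.1 µM arabinose and high induction is 10 mM arabinose.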

[5] = test system: E. coli TESEC Mtb DapB; settings: compound 0.1 mM
Experimental: as §2

[6] = test system: E. coli TESEC Alr+ wild-type control; settings: compound 0.1 mM; raw OD600 reference: median of DMSO wells 0.49, cell-free background 0.052
Experimental: as §3

[7] = arabinose 1000 nM, raw OD600 reference: median of DMSO wells 0.294, cell-free background 0.041
[8] = arabinose 10000 nM, raw OD600 reference: median of DMSO wells 0.264, cell-free background 0.041
[9] = arabinose 100000 nM, raw OD600 reference: median of DMSO wells 0.201, cell-free background 0.041
[10] = arabinose 1000000 nM, raw OD600 reference: median of DMSO wells 0.193, cell-free background 0.041
[11] = arabinose 10000000 nM, raw OD600 reference: median of DMSO wells 0.146, cell-free background 0.041
[12] = arabinose induction (level): High, raw OD600 reference: median of DMSO wells 0.331, cell-free background 0.041
[13] = arabinose induction (level): Low, raw OD600 reference: median of DMSO wells 0.417, cell-free background 0.041
[14] = arabinose 100 nM, raw OD600 reference: median of DMSO wells 0.413, cell-free background 0.052
[15] = arabinose 10000000 nM, raw OD600 reference: median of DMSO wells […], cell-free background 0.052
[16] = arabinose induction (level): High, raw OD600 reference: median of DMSO wells […], cell-free background 0.041
[17] = arabinose induction (level): Low, raw OD600 reference: median of DMSO wells 0.227, cell-free background 0.041

| Compound | growth [1] | growth [2, 7] | growth [2, 8] | growth [2, 9] | growth [2, 10] | growth [2, 11] | growth [3, 12] | growth [3, 13] | growth [4, 14] | growth [4, 15] | growth [5, 16] | growth [5, 17] | growth [6] |
| --- | --- | --- | --- | --- | --- | --- | --- | --- | --- | --- | --- | --- | --- |
| C1CCc2nnnn2CC1 [Pentylenetetrazole] | 0.255 ± 0.011 | 0.282 ± 0.018 | 0.275 ± 0.0089 | 0.233 ± 0.021 | 0.187 ± 0.0053 | 0.141 ± 0.007 | 0.402 ± 0.0048 | 0.431 ± 0.017 | 0.408 ± 0.011 | 0.367 ± 0.022 | – | – | – |
| Cc1cc(C(C#N)c2ccc(Cl)cc2)c(Cl)cc1NC(=O)c1cc(I)cc(I)c1O (stereo unspecified) [Closantel] | 0.067 ± 0.0041 | 0.0633 ± 0.008 | 0.0425 ± 0.0013 | 0.0471 ± 0.0022 | 0.0411 ± 0.00058 | 0.0539 ± 0.00083 | 0.0773 ± 0.0025 | 0.0874 ± 0.0013 | 0.137 ± 0.042 | 0.145 ± 0.043 | – | – | – |
| Clc1ccc(C(OCCN2CCCCC2)c2ccccc2)cc1 (stereo unspecified) [Cloperastine hydrochloride] | 0.186 ± 0.0072 | 0.232 ± 0.0029 | 0.2462 ± 0.0014 | 0.174 ± 0.0052 | 0.0487 ± 0.0015 | 0.0546 ± 0.00059 | 0.113 ± 0.002 | 0.154 ± 0.0084 | 0.4058 ± 0.0039 | 0.147 ± 0.085 | 0.146 ± 0.012 | 0.163 ± 0.0059 | – |
| C[C@]12N[C@H](Cc3ccccc31)c1ccccc12 [Dizocilpine maleate] | 0.2374 ± 0.0019 | 0.286 ± 0.009 | 0.273 ± 0.0096 | 0.158 ± 0.014 | 0.123 ± 0.0042 | 0.134 ± 0.0024 | 0.179 ± 0.014 | 0.415 ± 0.059 | 0.4169 ± 0.0029 | 0.304 ± 0.01 | 0.179 ± 0.019 | 0.18 ± 0.012 | – |
| CC(C)C[C@H]1C(=O)N2CCC[C@H]2[C@]2(O)O[C@](NC(=O)[C@@H]3C=C4c5cccc6[nH]c(Br)c(c56)C[C@H]4N(C)C3)(C(C)C)C(=O)N12 [Bromocryptine mesylate] | 0.108 ± 0.0027 | 0.112 ± 0.058 | 0.108 ± 0.0015 | 0.187 ± 0.12 | 0.0887 ± 0.025 | 0.191 ± 0.013 | 0.208 ± 0.056 | 0.117 ± 0.047 | 0.401 ± 0.0088 | 0.323 ± 0.067 | – | – | 0.511 ± 0.046 |
| C[C@]12CC[C@H](O)C[C@H]1CC[C@@H]1[C@@H]2C[C@@H](O)[C@]2(C)[C@@H](C3=CC(=O)OC3)CC[C@]12O [Digoxigenin] | 0.228 ± 0.005 | 0.299 ± 0.018 | 0.257 ± 0.0041 | 0.201 ± 0.016 | 0.17 ± 0.0032 | 0.14 ± 0.0016 | 0.262 ± 0.025 | 0.458 ± 0.024 | 0.408 ± 0.02 | 0.331 ± 0.011 | – | – | 0.491 ± 0.031 |
| O=P1(NCCCl)OCCCN1CCCl (stereo unspecified) [Ifosfamide] | 0.233 ± 0.012 | 0.301 ± 0.027 | 0.2741 ± 0.0022 | 0.175 ± 0.022 | 0.192 ± 0.0026 | 0.137 ± 0.0089 | 0.374 ± 0.074 | 0.48 ± 0.032 | 0.417 ± 0.011 | 0.359 ± 0.01 | – | – | – |
